The values that follow come from PubChem BioAssay.

Assay [1] is described as follows: HepG2 liver cancer cell viability effects, profiling panel, resazurin fluorescence, 24 h, PK04 Diversity Set (AID 1172). Further: test concentration not given here. As to conditions: higher = more signal. On the technique in general: Alamar Blue is a resazurin reagent that responds to reducing activity.
Assay [2] can be described thus: basal S. cerevisiae growth modulation, no modifier, primary screen, OD600, strain BY4716, 24 h, basal condition (AID 1173). The note with it: OD600, 24 h, higher = more signal, called active from +8 up or from −8 down.
A short description of assay [3]: MM1S myeloma cell viability, profiling panel, resazurin fluorescence, basal, 24 h, PK04 Diversity Set (AID 1174).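 Further: MM1S multiple myeloma cell line; test concentration not given here.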 As to conditions: higher = more signal, called active from +8 up or from −8 down.
Assay [4] addresses Dihydroorotate dehydrogenase (quinone), mitochondrial (Plasmodium falciparum (isolate 3D7)) (UniProt Q08210). Kind of assay: PfDHODH enzyme inhibitors, primary screen, biochemical, C-terminal His tag, absorbance 600 nm (AID 1175).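 Further: recombinant parasite enzyme with a five histidine tag at its C terminus; test concentration not given here.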 The note with it: DCIP absorbance 600 nm, higher = more signal, called active from +8 up or from −8 down.
A short description of assay [5]: P. aeruginosa biofilm formation inhibitors, primary screen, strain PAO1, LB-PBS medium, absorbance 600 nm (AID 1176). Further: test concentration not given here. The note with it: P. aeruginosa PAO1 growth/biofilm, A600, 12 h; higher = more signal.
Assay [6] can be described thus: S. cerevisiae RM11-1a growth modifiers, primary screen, strain RM11-1a, OD600, basal, 24 h (AID 1177).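 Further: cultures grown under basal conditions with no added stressor; test concentration not given here.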 As to conditions: OD600, 24 h, higher = more signal, called active from +8 up or from −8 down.
Assay [7] is described as follows: E. coli acrAB mutant growth effects, primary screen, E. coli filamentation inducers, strain DRC39, OD650, 24 h (AID 1178).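 Further: growth measured as culture turbidity by optical density at 650 nm; test concentration not given here.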 As to conditions: higher = more signal, called active from +8 up or from −8 down.
The nature of assay [8]: E. coli acrAB mutant growth effects, primary screen, E. coli filamentation inducers, strain DRC39, OD650, 48 h (AID 1179).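 Further: screen aims at cell division blockers that make cells filament.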 The note with it: E. coli DRC39 delta-acrAB growth, higher = more signal, called active from +8 up or from −8 down.
The nature of assay [9]: RPMI8226 myeloma cell viability, profiling panel, resazurin fluorescence, basal, 24 h, PK04 Diversity Set (AID 1180).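 Further: RPMI8826 multiple myeloma cell line at 5000 cells per well; test concentration not given here.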 The note with it: higher = more signal.
Assay [10] concerns the target E3 ubiquitin-protein ligase XIAP (Homo sapiens) (UniProt P98170). The experiment in a line: XIAP binders, primary screen, biophysical, small-molecule microarray, fluorescence 635 nm (AID 1181).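 Further: score merges 667 nm emission and signal to noise over triplicate slides.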 As to conditions: small-molecule microarray binding, higher = more signal.

Calls of active or inactive are those of the source. Unless noted, how the calls were made is not given here.

Chain of Dihydroorotate dehydrogenase (quinone), mitochondrial (Plasmodium falciparum (isolate 3D7)) (Q08210 whole entry, looked up): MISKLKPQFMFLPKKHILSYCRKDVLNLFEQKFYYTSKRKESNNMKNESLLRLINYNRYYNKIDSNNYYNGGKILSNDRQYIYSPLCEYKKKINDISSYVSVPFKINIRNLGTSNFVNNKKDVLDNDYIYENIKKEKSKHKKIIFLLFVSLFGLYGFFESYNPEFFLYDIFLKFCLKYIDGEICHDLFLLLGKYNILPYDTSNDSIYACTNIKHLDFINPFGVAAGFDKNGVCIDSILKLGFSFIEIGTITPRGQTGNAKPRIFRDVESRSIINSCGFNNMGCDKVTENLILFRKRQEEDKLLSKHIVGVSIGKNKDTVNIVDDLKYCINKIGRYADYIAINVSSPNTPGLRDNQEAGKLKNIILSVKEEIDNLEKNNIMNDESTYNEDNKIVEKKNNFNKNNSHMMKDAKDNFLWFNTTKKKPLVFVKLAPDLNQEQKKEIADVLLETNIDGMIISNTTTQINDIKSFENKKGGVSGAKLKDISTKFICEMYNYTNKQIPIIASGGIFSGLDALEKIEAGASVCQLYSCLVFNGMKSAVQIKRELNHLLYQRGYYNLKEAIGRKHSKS
Chain of E3 ubiquitin-protein ligase XIAP (Homo sapiens) (P98170 whole entry, looked up): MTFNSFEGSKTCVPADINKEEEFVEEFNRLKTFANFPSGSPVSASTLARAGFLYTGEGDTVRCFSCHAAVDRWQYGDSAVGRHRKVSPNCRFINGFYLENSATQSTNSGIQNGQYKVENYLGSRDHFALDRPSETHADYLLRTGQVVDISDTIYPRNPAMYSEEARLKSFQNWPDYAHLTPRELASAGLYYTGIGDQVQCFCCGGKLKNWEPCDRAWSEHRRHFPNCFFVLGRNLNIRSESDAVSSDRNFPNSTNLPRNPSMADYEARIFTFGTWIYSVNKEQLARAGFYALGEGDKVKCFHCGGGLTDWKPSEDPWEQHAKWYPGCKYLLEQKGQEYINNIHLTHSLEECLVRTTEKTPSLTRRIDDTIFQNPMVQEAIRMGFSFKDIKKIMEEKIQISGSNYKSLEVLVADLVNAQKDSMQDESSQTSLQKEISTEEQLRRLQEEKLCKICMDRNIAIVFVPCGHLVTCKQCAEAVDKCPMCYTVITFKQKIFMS

`COc1ccc(C(=O)Nc2ccc(CN3C(=O)[C@@]4(O[C@@H](CCn5cc(CCO)nn5)[C@H]([Si](C)(C)c5ccc(OC)cc5)[C@H]4C)c4ccccc43)cc2)cc1`: the z-score in [1] was -3.26; in [2], -5.03 (inactive); in assay [3], -4.02 (inactive); in assay [5], 0.863 (inactive); in [6], 2.47 (inactive); in assay [7], 1.07 (inactive). Moreover, the z-score in [8] is -0.101 (inactive); in assay [9], -3.35. Further, the composite z-score in assay [4] was 0.483 (inactive); in assay [10] it was -0.0871.
As to `C[N+](C)(C)CCCC[C@@H]1NC(=O)[C@@H]2C[C@H](C(=O)NCc3ccc(F)cc3)[C@H](c3ccc(O)cc3)N2C1=O`, the z-score in [1] is -0.348; in [2], 0.628 (inactive); in assay [3] it was 0.0125 (inactive); in [5] it was 0.683 (inactive); in [6], 0.506 (inactive); in assay [7], 0.426 (inactive). The z-score is 0.577 (inactive) in assay [8] and 0.276 in assay [9]. The composite z-score in assay [4] is 0.0528 (inactive); in [10], 0.0223.
For the molecule `COc1cc(OC)c(C(O)C2C=CC3C(=O)N(c4ccccc4)C(=O)C3N2Nc2ccc(C(C)C)cc2)cc1Br` (stereo not given), the z-score was 0.092 in assay [1]; -4.46 (inactive) in assay [2]; -0.263 (inactive) in [3]; 2.24 (inactive) in assay [5]; 0.171 (inactive) in [6]; 0.238 (inactive) in assay [7]. Moreover, the results for the z-score in assay [8] and in [9] were 0.48 (inactive) and 0.289, respectively. In addition, the composite z-score in assay [4] is 0.145 (inactive); in [10], 0.0838.
In the case of `O=C1[C@@H]2[C@@H](CC(COc3ccccc3)=C([C@H](O)CCc3ccccc3)[C@@H]2CO)C(=O)N1Cc1ccccc1`, the z-score in assay [1] is -1.38; in assay [2], -0.0733 (inactive); in assay [3], -0.577 (inactive); in assay [5], 0.258 (inactive); in assay [6] it was 1.47 (inactive); in assay [7], 0.372 (inactive). Besides, the results for the z-score in assay [8] and in [9] were 0.203 (inactive) and -0.664, respectively. Further, the composite z-score in assay [4] is -2.37 (inactive); in assay [10], 0.15.
As for `Cc1ccccc1C(O)C1C=CC2C(=O)N(c3ccccc3)C(=O)C2N1Nc1ccccc1` (stereo not given), the z-score in assay [1] is -0.341; in assay [2], -2.84 (inactive); in assay [3], -0.516 (inactive); in assay [5], 0.956 (inactive); in assay [6], 0.0725 (inactive); in assay [7] it was -0.36 (inactive). In addition, the z-score in [8] was 0.372 (inactive); in assay [9], -0.0175. Moreover, the composite z-score in assay [4] was 0.106 (inactive); in assay [10], 0.265.
As to `C=C1C(=O)C=C2CN(C(=O)c3ccccc3)[C@@](Cc3ccc(OC)cc3)(C(=O)OC)[C@@H]12`, the z-score was -0.187 in assay [1]; 1.33 (inactive) in [2]; -1.82 (inactive) in assay [3]; 0.964 (inactive) in assay [5]; 0.468 (inactive) in assay [6]; -0.624 (inactive) in [7]. Also, the z-score was -0.841 (inactive) in [8] and -4.1 in assay [9]. Moreover, the composite z-score was 0.046 (inactive) in assay [4] and 0.107 in [10].
Consider `COc1ccc([Si](C)(C)[C@H]2[C@H](CC(=O)N3Cc4ccccc4C[C@H]3CO)O[C@@]3(C(=O)N(C)c4c(Br)cc(C)cc43)[C@@H]2C)cc1`, for which the z-score in assay [1] is -4.15; in assay [2] it was 0.915 (inactive); in [3], -6.33 (inactive); in assay [5], 1.72 (inactive); in assay [6] it was 3.17 (inactive); in [7], -0.652 (inactive). For the same molecule, the z-score in [8] was -0.984 (inactive); in assay [9] it was -6.22. In addition, the composite z-score is 0.973 (inactive) in assay [4] and -0.134 in assay [10].
Turning to `CN(C)c1ccc(C(O)C2C=CC3C(=O)N(Cc4ccccc4)C(=O)C3N2n2cnnc2)cc1` (stereo not given), the z-score in assay [1] is -0.659; in assay [2], -0.116 (inactive); in assay [3], -0.253 (inactive); in assay [5], 1.77 (inactive); in assay [6] it was -0.794 (inactive); in assay [7], 0.0571 (inactive). The results for the z-score in [8] and in assay [9] were 0.694 (inactive) and -0.268, respectively. For the same molecule, the composite z-score is -0.536 (inactive) in assay [4] and 0.0968 in assay [10].
In the case of `O=C(O)[C@H](Cc1ccccc1)n1cc(C2(O)CCCCC2)nn1`, the z-score in [1] was -0.466; in assay [2] it was -0.415 (inactive); in assay [3], -0.625 (inactive); in assay [5], 0.055 (inactive); in assay [6] it was -0.563 (inactive); in assay [7], -0.128 (inactive). The z-score is -0.477 (inactive) in [8] and -0.88 in [9]. Also, the composite z-score in assay [4] was -1.6 (inactive); in assay [10] it was -0.0668.
In the case of `COCCOC(=O)N1C(=O)[C@@]2(c3ccccc31)[C@H](C(=O)N1CCN(c3ncccn3)CC1)[C@H]1C(=O)O[C@H](c3ccccc3)[C@H](c3ccccc3)N1[C@@H]2c1ccccc1OCCO`, the z-score is -0.482 in assay [1]; 1.76 (inactive) in assay [2]; -0.684 (inactive) in assay [3]; 3.3 (inactive) in [5]; 2.04 (inactive) in assay [6]; 0.858 (inactive) in assay [7]. Further, the z-score is 0.611 (inactive) in [8] and 1.69 in [9]. In addition, the composite z-score is -1.35 (inactive) in [4] and -0.0095 in assay [10].
